The text below walks through data of PubChem BioAssay (NCATS).

“And” between values parts separate entries of the source, which are not always exact repeats. Equal entries are not always repeated. A number with no mark means an inactive call. Inconclusive results are not listed. The source made the active and inactive calls. Unless noted, calls come from the whole dose curve; as a rule, active = well fitted curve in either direction with a large enough effect (not every such curve was filed as active); inconclusive = small, poorly fitted or top-dose-only effect, or another doubt; inactive = flat fitted curve, though single readings scatter.

For the first assay, the target named is Lysosomal acid glucosylceramidase (Homo sapiens) (UniProt P04062). In words: Glucocerebrosidase-p2 (AID 348; in the data active = potency below about 10 µM; note: potency is the fitted concentration of half-maximal effect). The conditions noted are these: purified GBA, blue fluorogenic substrate, 40 min. In short, it runs like this: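 Normal human glucocerebrosidase (0.2 nM) with blue fluorogenic substrate (80 uM final) in citrate/phosphate pH 5.9 with 10mM sodium taurocholate, 0.01% tween-20; 40 min RT, NaOH/glycine stop; fluorescence Ex 365/Em 440; AC50 from a titration from 0.6 nM upwards.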
Sequence of Lysosomal acid glucosylceramidase (Homo sapiens) (P04062 whole entry, looked up): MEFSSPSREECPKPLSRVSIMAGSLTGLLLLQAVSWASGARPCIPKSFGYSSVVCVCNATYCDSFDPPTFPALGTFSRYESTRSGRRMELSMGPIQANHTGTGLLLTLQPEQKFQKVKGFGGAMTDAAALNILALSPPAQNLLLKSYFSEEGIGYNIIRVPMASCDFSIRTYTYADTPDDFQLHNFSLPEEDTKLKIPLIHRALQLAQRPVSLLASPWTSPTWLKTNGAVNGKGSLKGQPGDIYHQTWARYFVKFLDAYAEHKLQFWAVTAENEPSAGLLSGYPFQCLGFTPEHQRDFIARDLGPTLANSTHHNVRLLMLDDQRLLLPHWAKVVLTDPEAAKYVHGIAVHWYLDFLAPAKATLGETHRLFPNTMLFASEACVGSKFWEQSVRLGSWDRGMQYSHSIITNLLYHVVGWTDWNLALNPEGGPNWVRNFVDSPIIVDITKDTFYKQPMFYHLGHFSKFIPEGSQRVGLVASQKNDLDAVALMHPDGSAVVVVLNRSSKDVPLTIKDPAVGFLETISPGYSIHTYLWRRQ
For `COc1ccc2[nH]cc(CCNc3ncnc4ccc(-c5ccc6c(c5)OCO6)cc34)c2c1`, the Potency is above 11.4 µM. Consider `COc1cccc(-c2cc(NCCc3c[nH]c4ccc(OC)cc34)ncn2)c1`, for which the Potency is above 11.4 µM. In the case of `COc1ccccc1CNc1ncnc2ccc(-c3ccccc3C#N)cc12`, the Potency was above 11.4 µM. The same measure, in the same setting: the result for `Cc1ccccc1-c1ccc2ncnc(N(C)C)c2c1` reads above 11.4 µM. Consider `CN(Cc1ccco1)c1ncnc2ccc(-c3ccc4c(c3)OCO4)cc12`, for which the Potency was above 11.4 µM. Turning to `COc1ccc2[nH]cc(CCNc3ncnc4ccc(-c5ccccc5C#N)cc34)c2c1`, the Potency was above 11.4 µM.

Tested on in the next assay: not listed separately
Nature of the assay: AP1 Signaling Pathway (AID 357).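 Note: ME-180 reporter cells stimulated with EGF at its EC50 level; % is set by controls: 0 for no effect and ±100 for the full control effect.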 The conditions noted are these: ME-180 (cervical carcinoma) AP-1-bla reporter, EGF-induced, beta-lactamase ratio, 5 h; at 7.69 µM (top of the series) unless noted. Summed up: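 AP-1-bla ME-180 cells, Opti-MEM + 0.5% dialyzed FBS, plated overnight 37 °C. Cpd titration + EC50 EGF, 5 h 37 °C. CCF4 2.5 h RT; ex 405, em 460/530 ratio → %activity, AC50.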
As for `N#Cc1cccc(NC(=O)N2CC[C@@]3(CCCN(C(=O)c4cccc(F)c4)C3)C2)c1`, the activity change, negative = inhibition was -20.8%. As for `COc1cccc(-c2cc(NCCc3c[nH]c4ccc(OC)cc34)ncn2)c1`, the activity change, negative = inhibition was -7.38%. As to `COc1ccccc1CNc1ncnc2ccc(-c3ccccc3C#N)cc12`, the activity change, negative = inhibition was -13.9%. On the same count and under the same terms, then `Cc1ccccc1-c1ccc2ncnc(N(C)C)c2c1`, with 13.7%.

Turning to `O=C(c1ccncc1)N1CCC2(CC1)CCN(c1ccncc1)CC2`, the activity change, negative = inhibition was -16.4%. Same read-out and setting: then `O=c1ccc2cc(O)c(O)cc2o1`, with 12.2% [at 17.2 µM]; and `O=C(c1cnccn1)N1CCC2(CCCN(Cc3ccncc3)C2)CC1`, with -12.8%; and `CC(C)CN1CCCC2(CCN(C(=O)c3ccco3)CC2)C1`, with -0.809%. Still for that read-out and setting: then `CC[C@@]12CCCN3CCc4c(n(c5ccccc45)[C@](O)(C(=O)OC)C1)[C@H]32`, with 13.8% [at 17.2 µM]; and `N[C@H](Cn1ccc(=O)c(O)c1)C(=O)O`, with 2.81% [at 17.2 µM]; and `COc1ccc2[nH]cc(CCNc3ncnc4ccc(-c5ccccc5C#N)cc34)c2c1`, with -21.6%. With `CC(C)NC(=O)N1CC[C@@]2(CCCN(C(=O)c3ccco3)C2)C1`, the activity change, negative = inhibition is -6.33%.

With `CC(=O)Oc1ccccc1C(=O)Oc1ccccc1C(=O)O`, the activity change, negative = inhibition was 6.88% [at 17.2 µM].

In the next assay the target is Cytochrome P450 1A2 (Homo sapiens) (UniProt P05177). In words: p450-cyp1a2 (AID 410; calls by dose curve; note: potency is the fitted concentration of half-maximal effect;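 for activity change, negative = inhibition: -100% = full effect of reference inhibitor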). The conditions noted are these: recombinant CYP1A2, luciferin-ME demethylation, luminescence; series mostly up to 57 µM. In short, it runs like this: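 Read-out is luminescence from luciferin produced by CYP1A2 demethylation of Luciferin-ME (100uM, at Km). Detection reagent stopped the 60 min NADPH-dependent reaction; signals were normalized to 57 uM furafylline.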
Sequence of Cytochrome P450 1A2 (Homo sapiens) (P05177 whole entry, looked up): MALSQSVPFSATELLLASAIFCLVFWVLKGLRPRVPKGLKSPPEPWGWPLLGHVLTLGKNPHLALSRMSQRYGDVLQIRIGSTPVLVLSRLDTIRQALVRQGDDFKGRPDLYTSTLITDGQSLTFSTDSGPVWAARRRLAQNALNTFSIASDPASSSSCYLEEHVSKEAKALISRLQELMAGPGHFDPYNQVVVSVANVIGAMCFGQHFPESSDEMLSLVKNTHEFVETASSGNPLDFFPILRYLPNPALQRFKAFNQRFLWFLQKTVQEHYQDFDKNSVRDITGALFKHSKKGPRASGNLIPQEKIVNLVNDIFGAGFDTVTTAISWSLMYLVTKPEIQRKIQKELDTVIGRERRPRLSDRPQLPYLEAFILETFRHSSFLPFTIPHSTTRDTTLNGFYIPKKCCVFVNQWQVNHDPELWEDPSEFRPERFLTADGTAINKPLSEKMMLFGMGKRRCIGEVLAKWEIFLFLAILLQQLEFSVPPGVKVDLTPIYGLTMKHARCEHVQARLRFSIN
As for `COc1ccc2[nH]cc(CCNc3ncnc4ccc(-c5ccc6c(c5)OCO6)cc34)c2c1`, the Potency is 0.631 µM (active). On to `CN=C1N[C@H](c2ccccc2)N(c2ccccc2)S1`, for which the Potency is 1.26 µM (active). Take `CCCC[P+](CCCC)(CCCC)Cc1ccc(NC(=O)[C@@H](Cc2ccc3ccccc3c2)NC(=NC2CCCCC2)NC2CCCCC2)cc1`: the Potency was 31.6 µM (active). With `COc1cccc(-c2cc(NCCc3c[nH]c4ccc(OC)cc34)ncn2)c1`, the Potency is 0.794 µM (active). Take `N#CCCn1c(=O)c(-c2ccc(F)cc2)nc2cnc(Oc3cccc(Cl)c3)nc21`: the Potency was 0.501 µM (active). Turning to `COc1ccccc1CNc1ncnc2ccc(-c3ccccc3C#N)cc12`, the Potency was 1.26 µM (active).

In the case of `Cc1ccccc1-c1ccc2ncnc(N(C)C)c2c1`, the Potency is 0.631 µM (active). Still for that read-out and setting: then `N[C@@H](C(=O)O)c1ccc(O)c(C(=O)O)c1`, with “inactive”.

For the compound `COc1ccc2[nH]cc(CCNc3nc(-c4ccc(C(=O)N(C)C)cc4)nc4ccccc34)c2c1`, the Potency is 15.8 µM (active). For `Cc1cc(C)c(S(=O)(=O)Nc2ccccc2C(F)(F)F)c(C)c1`, the Potency is 31.6 µM (active). As to `CCCNC(=O)N1N=C(c2ccc(N)cc2)c2cc3c(cc2[C@H]1C)OCO3`, the Potency is 3.98 µM (active). On to `CN(Cc1ccco1)c1ncnc2ccc(-c3ccc4c(c3)OCO4)cc12`, for which the Potency was 0.501 µM (active). Consider `COc1cc2ccc(=O)oc2cc1O`, for which the Potency was 5.01 µM (active) and 12.6 µM (active). Take `CCCCCCCNS(=O)(=O)c1cccc2c(Cl)cccc12`: the Potency is 6.31 µM (active).

`O=[N+]([O-])c1cccc2c[nH]nc12`: the Potency is 2.51 µM (active). On the same count and under the same terms, then `CC[C@@]12CCCN3CCc4c(n(c5ccccc45)[C@](O)(C(=O)OC)C1)[C@H]32`, with “inactive”. Still for that read-out and setting: then `COc1cc2c(cc1OC)C(=O)Cc1ccc3c(c1CN(C)CC2)OCO3`, with “inactive”; and `COc1ccc2[nH]cc(CCNc3ncnc4ccc(-c5ccccc5C#N)cc34)c2c1`, with 3.98 µM (active); and `CC(=O)Oc1ccccc1C(=O)Oc1ccccc1C(=O)O`, with 12.6 µM (active).

Tested on in a further assay: not listed separately
Nature of the assay: NFAT Signaling Pathway (AID 444).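 Note: carbachol stimulus at about its EC50 of 1 µM final; % is set by controls: 0 for no effect and ±100 for the full control effect.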 The conditions noted are these: Jurkat NFAT-bla M1, carbachol, beta-lactamase ratio, 5 h; at 7.69 µM (top of the series) unless noted. In short, it runs like this: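 Jurkat cells carrying an NFAT-driven β-lactamase reporter and co-transfected muscarinic M1 receptor were treated with compound plus carbachol (1 uM final, an EC50 level) for 5 h at 37 °C. CCF4 loading followed for 1 h at RT; 460/530 nm ratio gave %activity.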
Regarding `COc1ccc2[nH]cc(CCNc3ncnc4ccc(-c5ccc6c(c5)OCO6)cc34)c2c1`, the activity change, negative = inhibition was -23.8%.

Regarding `COc1cccc(-c2cc(NCCc3c[nH]c4ccc(OC)cc34)ncn2)c1`, the activity change, negative = inhibition is -9.49%. `COc1ccccc1CNc1ncnc2ccc(-c3ccccc3C#N)cc12`: the activity change, negative = inhibition was 1.75%. As to `Cc1ccccc1-c1ccc2ncnc(N(C)C)c2c1`, the activity change, negative = inhibition was 7.63%. Regarding `O=c1ccc2cc(O)c(O)cc2o1`, the activity change, negative = inhibition was 28.9% [at 17.2 µM]. For the compound `Cc1[nH]ccc2c1[nH]c1cc(=O)ccc12`, the activity change, negative = inhibition was -37.6% [at 17.2 µM].

As for `CC[C@@]12CCCN3CCc4c(n(c5ccccc45)[C@](O)(C(=O)OC)C1)[C@H]32`, the activity change, negative = inhibition was -8.76% [at 17.2 µM] and -13.1% [at 17.2 µM]. `N[C@H](Cn1ccc(=O)c(O)c1)C(=O)O`: the activity change, negative = inhibition was -2.41% [at 17.2 µM].

For the compound `COc1ccc2[nH]cc(CCNc3ncnc4ccc(-c5ccccc5C#N)cc34)c2c1`, the activity change, negative = inhibition is 29.2%. For `CC(C)NC(=O)N1CC[C@@]2(CCCN(C(=O)c3ccco3)C2)C1`, the activity change, negative = inhibition is 5.58%.

On to `CC(=O)Oc1ccccc1C(=O)Oc1ccccc1C(=O)O`, for which the activity change, negative = inhibition is 3.91% [at 17.2 µM].
